99 compounds from PubChem BioAssay AID1006 (Sanford-Burnham Center for Chemical Genomics, 2008) can be followed below.

The inhibition is the drop in the measured response relative to a control, in per cent.

Screen size: about 200,000 compounds; about 3,000 (1.5%) were called active.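 How the source made its calls: active means inhibition above about 50% when tested at 10 µM (limit read from the data); inactive means the rest.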 What follows is part of a selection rich in actives, with near analogues and random picks from the rest.

Sequence of Luciferin 4-monooxygenase (Photinus pyralis) (P08659 whole entry, looked up): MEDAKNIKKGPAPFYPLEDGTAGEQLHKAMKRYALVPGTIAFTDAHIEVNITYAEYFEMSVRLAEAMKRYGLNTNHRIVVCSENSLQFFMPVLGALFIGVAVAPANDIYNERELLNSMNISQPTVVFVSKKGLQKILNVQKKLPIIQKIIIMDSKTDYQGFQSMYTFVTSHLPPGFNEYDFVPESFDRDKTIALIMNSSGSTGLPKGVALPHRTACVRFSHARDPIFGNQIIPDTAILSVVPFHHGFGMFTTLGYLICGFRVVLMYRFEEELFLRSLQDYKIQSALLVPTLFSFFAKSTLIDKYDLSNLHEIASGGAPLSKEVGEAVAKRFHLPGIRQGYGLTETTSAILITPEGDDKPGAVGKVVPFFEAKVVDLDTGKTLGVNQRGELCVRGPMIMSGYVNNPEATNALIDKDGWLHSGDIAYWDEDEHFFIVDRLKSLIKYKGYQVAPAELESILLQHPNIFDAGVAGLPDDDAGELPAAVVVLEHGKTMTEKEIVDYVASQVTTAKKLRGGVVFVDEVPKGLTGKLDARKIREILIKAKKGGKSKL

The test concerns the target Luciferin 4-monooxygenase (Photinus pyralis) (UniProt P08659). The test is described as follows: firefly luciferase enzyme inhibitors, primary screen, artefact control for luciferase-based inhibitor screens, biochemical, luminescence, ATPLite (AID 1006). The conditions noted are these: 10 min, at 10 µM, hits give high values. Background: ATP-based viability assays read luminescence as a measure of living cells.
As to `CCOC(=O)CSc1nnc(-c2ccc([N+](=O)[O-])cc2)o1`, the inhibition was 3% (inactive). As for `O=C(COC(=O)C12CC3CC(CC(O)(C3)C1)C2)NC12CC3CC(CC(C3)C1)C2`, the inhibition is -8.6% (inactive).

With `CCOc1ccc2nc(Nc3nc4ccc(NC(C)=O)cc4s3)sc2c1`, the inhibition was 8.7% (inactive). The figure for `O=C1CC(c2c(F)cccc2Cl)C(n2cncn2)C(O)=C1C1NCCc2ccccc21` (centres undefined) is -4.6% (inactive); for `COc1cc(/C=N/Nc2nn3cnnc3c3ccccc23)cc(OC)c1OC` it is 84.1% (active); for `CC(C)=C1SC(N2CCN(c3cccc(C)c3)CC2)=NC1=O` it is -5.6% (inactive).

On to `COc1ccc(/C=N/NC(=O)c2ccncc2)cc1CN1CCCc2ccccc21`, for which the inhibition is -8.3% (inactive). Consider `O=C(O)c1ccc2c(c1)C(=O)N(c1ccc(/C=C/C(=O)c3ccccc3)cc1)C2=O`, for which the inhibition is -0.5% (inactive). In the case of `Cc1ccc2nc(-c3ccc(SCC(=O)Nc4cc(C)on4)nc3)[nH]c2c1`, the inhibition is 73.4% (active). As for `O=C(O)CCCCOn1ccnc1`, the figure is 0.6% (inactive); as for `O=C(O)Cc1sc(-c2ccc(C(=O)O)cc2)nc1-c1ccccc1`, -4.9% (inactive); as for `Cc1ccc(-c2noc(CCC(N)=O)n2)cc1`, 0.2% (inactive). The figure for `CC(=O)n1c(C=Nc2ccccc2)c(O)c2ccccc21` is 61.6% (active); for `O=C(CN1CCN(S(=O)(=O)/C=C/c2ccccc2)CC1)Nc1ccc(N2CCOCC2)cc1` it is -7.8% (inactive); for `COc1ccc(NC(=O)Nc2ccc3nc(C)c(C)nc3c2)cc1` it is -4.8% (inactive).

For the compound `O=C(Cc1cccs1)Nc1nnc(C2CC2)s1`, the inhibition was -1.8% (inactive). Take `CNC(=O)COc1ccc(S(=O)(=O)Nc2ccccc2)cc1`: the inhibition is -6.9% (inactive). As for `c1ccc2sc(NN=C3CCCC3)nc2c1`, the figure is 62.8% (active). With `CCOc1ncccc1C(=O)N(CC)CC(=O)Nc1ccc(NC(C)=O)cc1`, the inhibition is -8.7% (inactive). For the compound `Cc1ccc(S(=O)(=O)/N=C(/Nc2ccccn2)c2ccc(Cl)cc2)cc1`, the inhibition was -1.5% (inactive).

`COc1ccc(C2=NN(c3ccccc3)C(c3cccs3)C2)cc1` (centres undefined): the inhibition was 5.5% (inactive).

Turning to `Cn1c(-c2ccccc2)c[n+]2c1CCCCC2`, the inhibition is -4.6% (inactive). For the compound `CC(=O)Nc1ccc(-c2cn3cccnc3n2)cc1`, the inhibition was 6.6% (inactive). The figure for `O=c1oc2ccccc2cc1-c1cn(-c2ccccc2)c(=S)[nH]1` is 90.1% (active); for `CC(C)N(Cc1ccccc1)C(=O)COC(=O)c1cnccn1` it is -3.5% (inactive). The figure for `COc1ccc(NC(=O)c2ccc(OC)cc2)cc1` is 63.1% (active); for `CCc1ccc(-c2nnn(Cc3nn[nH]n3)n2)cc1` it is -1.9% (inactive). For `CCc1ccccc1NC(=O)CN(c1ccc(OC)cc1OC)S(=O)(=O)c1ccccc1[N+](=O)[O-]`, the inhibition was -10.9% (inactive).

With `CCN(CC)c1ccc2oc(=O)c(C)nc2c1`, the inhibition is -3% (inactive). As for `CCOC(=O)C1=C(N)N(c2ccc(C)cc2)C2=C(C(=O)CCC2)C1c1cccs1` (centres undefined), the figure is -3.4% (inactive); as for `CCOc1ccc(C(=O)Nc2cccc(SC)c2)cc1`, 62.1% (active). The figure for `CCCn1nc(Oc2nc(NC(C)C)nc(N(C)C)n2)ccc1=O` is -7.4% (inactive). As for `O=C(O)CCCCc1nc2ccccc2s1`, the figure is 6.8% (inactive); as for `Cc1cccc(C)c1-n1c(C)cc(/C=C2\C(=O)NN(c3ccccc3)C2=O)c1C`, 13.6% (inactive); as for `CCCN(CC1COc2ccccc2O1)C(=S)Nc1ccc(C)cc1` (centres undefined), -6.7% (inactive). Take `CCn1c(=S)[nH]c2sc3c(c2c1=O)CCCCC3`: the inhibition was -1.8% (inactive). On to `CCOc1ccc(Nc2nc(Cl)nc(N3CCN(c4ccc(OC)cc4)CC3)n2)cc1`, for which the inhibition is -4.4% (inactive). As for `Cc1ccc(NC(=O)Nc2ccc3oc(C)nc3c2)cc1`, the figure is 70.8% (active). As to `COc1ccc(N=Cc2c(O)[nH]c3ccccc23)cc1OC`, the inhibition was 6% (inactive).

Take `O=C(CCN1C(=O)C2C3C=CC(C3)C2C1=O)Oc1ccc2ccccc2c1` (centres undefined): the inhibition is -3.9% (inactive). On to `Cc1ccc(S(=O)(=O)N2CCC(C(=O)NCC3CCCO3)CC2)cc1` (centres undefined), for which the inhibition is -6.3% (inactive).

Take `Cn1cc(CN2CCCCC2c2ccccn2)c(-c2ccc3c(c2)OCCO3)n1` (centres undefined): the inhibition was -5% (inactive). The figure for `COc1ccc(C(=O)/C=C/Nc2ccccn2)cc1` is 92.4% (active); for `CC1(C)C2CC=C(/C=N/NC(=O)C3CC3)C1C2` (centres undefined) it is -0.4% (inactive). The figure for `COc1ccc(NC(=O)c2ccc(C#CC(C)(C)O)cc2)cc1` is 5.6% (inactive). As for `COc1ccc(Cl)cc1NC(=O)Cn1nc(-c2ccc(C)cc2)n(C)c1=S`, the figure is -5.1% (inactive). On to `O=C(COC(=O)C1CCCCC1)Nc1ccc([N+](=O)[O-])cc1`, for which the inhibition is 2.8% (inactive).

As for `O=C(CCCN1C(=O)/C(=C/c2ccco2)SC1=S)Nc1ccccc1`, the inhibition was -3.2% (inactive). The figure for `CN(c1ccc2nc3ccccc3c(=O)n2n1)C1CCCCC1` is 96.2% (active); for `Cc1cc(C)c2nc(NC(=O)c3ccc4c(c3)OCO4)sc2c1` it is -1.6% (inactive). With `N/C(=N\OC(=O)CCc1ccccc1)c1ccc(Cl)cc1`, the inhibition is 0.8% (inactive). With `COc1cccc(/C=C/C(=O)Nc2ccc3c(c2)OCCO3)c1`, the inhibition was 86.5% (active).

On to `COc1ccc(NS(=O)(=O)c2cc(NC(=O)/C=C/c3cc(OC)c(OC)c(OC)c3)ccc2N2CCCCC2)cc1`, for which the inhibition was -5% (inactive). `O=c1c2c(nc3cc(-c4cccc(Cl)c4)[nH]n13)CCCC2`: the inhibition was 74.9% (active).

Regarding `COc1ccc(-c2csc(-c3cccs3)n2)cc1OC`, the inhibition was 19.9% (inactive). Consider `COc1ccc(C(=O)NCc2cn3ccccc3n2)cc1`, for which the inhibition is -1.1% (inactive).

As to `CC(C)c1ccc(-c2nn[nH]n2)cc1`, the inhibition was 56.6% (active). As for `COc1ccc(/C=N/NC(=O)c2ccccc2)cc1OS(=O)(=O)c1ccccc1`, the figure is -2.1% (inactive); as for `CCN(CC)S(=O)(=O)c1cccc(C(=O)Nc2ccccc2)c1`, -4.6% (inactive); as for `Cc1cccc(C(=O)N2CCCN(C(=O)c3cccc(C)c3)CC2)c1`, -3% (inactive). On to `CN(C)/C=C(/C(=O)c1ccccc1)S(=O)(=O)c1ccc(Cl)cc1`, for which the inhibition was -5.6% (inactive).

`CCN(CCCNC(=O)CCn1c(=O)[nH]c2ccsc2c1=O)c1ccccc1`: the inhibition is -2.6% (inactive). The figure for `C/C(=N\Nc1ncc(Cl)cc1Cl)c1cccs1` is 57.2% (active); for `COc1ccc(C/C(N)=N/OC(=O)c2ccco2)cc1OC` it is -2.2% (inactive). As for `COc1ccc(OCC(=O)NNC(=O)c2cccc(C)c2)cc1`, the figure is -0.5% (inactive). The figure for `Cc1ccnc(SCC(N)=O)n1` is -1.6% (inactive); for `O=C(c1cc(Cl)cc(Cl)c1)N1CCC(=O)N(C(COCc2ccccc2)Cc2ccccc2)CC1` (centres undefined) it is -9.5% (inactive).

For the compound `CCOC(=O)c1ccc(NC(=O)C2CC(=O)Nc3nc4ccccc4n32)cc1` (centres undefined), the inhibition is 0.7% (inactive). `CN(C)/C=C(/C(=O)c1ccccc1Cl)S(C)(=O)=O`: the inhibition was -6% (inactive). As for `COc1ccc(C(=O)NC2CCN(C(=S)Nc3ccccc3)CC2)cc1`, the figure is -7.5% (inactive). For the compound `CN(C(=O)c1ccno1)c1nnc(-c2cccnc2)s1`, the inhibition is 0.1% (inactive). As for `Cc1cccc(N2C(=O)c3cccnc3C2=O)c1`, the figure is 68.5% (active); as for `CCC(C)(C)C1CCC(=NNC(=O)c2ccc(Br)o2)CC1` (centres undefined), -7.3% (inactive). As for `CCc1ccc(NC(=O)C(=O)N/N=C(\C)CC(=O)NCCOC)cc1`, the figure is 10.5% (inactive); as for `O=C(Cc1cccs1)Nc1cccc(-c2nc3ccccc3[nH]2)c1`, -1.9% (inactive); as for `COc1ccccc1NC(=O)COC(=O)Cc1ccc(S(=O)(=O)N2CCCCC2)s1`, -8.3% (inactive). `O=c1oc(/C=C/c2ccccc2)nc2ccccc12`: the inhibition was 80.5% (active). As for `COc1ccc(C(=O)Nc2ccccc2C(=O)N/N=C/c2ccc(O)c(OC)c2)cc1`, the figure is 98.3% (active). As for `O=C(Nc1ccccc1)c1ccc2c(c1)OCO2`, the figure is 34.2% (inactive). As for `Cc1noc(C)c1S(=O)(=O)N(C)Cc1ccccc1`, the figure is -6.5% (inactive); as for `COc1ccc(/C(N)=N/OC(=O)Cc2ccccc2)cc1`, 10.9% (inactive); as for `O=C(/C=C\c1cn(-c2ccccc2)nc1-c1cccs1)N1CCOCC1`, 35.3% (inactive). In the case of `O=C(NCCc1ccccc1)c1ccc(OCCOc2ccccc2)cc1`, the inhibition was -1.1% (inactive). Turning to `Cc1cccc(/C(N)=N/OC(=O)c2ccccc2Cl)c1`, the inhibition was 89.7% (active). For the compound `Cc1noc(C)c1COc1ccc2ccc(=O)oc2c1`, the inhibition is -2.2% (inactive). The figure for `CC(=O)Oc1ccc(C(=O)Nc2nccs2)cc1` is 54.1% (active); for `O=C(CSc1nc2ccccc2[nH]1)c1cccs1` it is 5.4% (inactive). As for `COc1cccc(/C=N/NC(=O)c2[nH]nc3c2CCc2ccccc2-3)c1O`, the figure is 28.9% (inactive); as for `Cc1nn(C)cc1/C=N/NC(=O)c1sc2ccccc2c1Cl`, 11.2% (inactive). As for `COc1cc(OC)cc(-c2nc(=S)n3ccsc3n2)c1`, the figure is -2.1% (inactive); as for `Cc1cccc(N=C2NN=C(c3c[nH]c4ccccc34)CS2)c1`, -4.7% (inactive). `O=C1CCCc2c1nc(-c1cccc(Cl)c1)n2O`: the inhibition is -1.6% (inactive).

For `COc1ccc(NC(=O)CN2C(=O)CSC2=O)cc1`, the inhibition is 1.6% (inactive). As to `Cc1cc(C)nc(NC(=O)c2cccc([N+](=O)[O-])c2)c1`, the inhibition was 0.2% (inactive).

For `CC(C)c1nc(-c2ccccn2)no1`, the inhibition is -5.3% (inactive). For `O=C(O)c1ccc(/C=N/NC(=O)c2ccc(Br)cc2)cc1`, the inhibition is 15.3% (inactive). As for `Cc1cccc(-n2ncc3c(N4CCc5ccccc54)ncnc32)c1`, the figure is 17.1% (inactive); as for `O=C(NCc1ccco1)c1cccn2c(=O)c3c4c(sc3nc12)CCCC4`, -5.5% (inactive). Turning to `C(=N\Nc1ccc2ccccc2n1)/c1ccc2c(c1)OCO2`, the inhibition is 87.4% (active).
